NR3A LBD binder: binders of NR3A ligand-binding domain, primary screen, biophysical, differential scanning fluorimetry, uHTS; Glutamate receptor ionotropic, NMDA 3A (GRIN3A) ligand-binding domain; NR3A LBD differential scanning fluorimetry, Tm shift; 0% = protein alone, 100% = glycine-bound protein; Tm shift relative to glycine control, % at 25 µM; 340,000 compounds, 2.5% hits;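 active = melting temperature shift of at least 10% of the positive control shift, at one fixed dose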
FAS-TE inh: FAS thioesterase domain inhibitors, primary screen, biochemical, fluorescence intensity, uHTS | inhibition, % at 15 µM | AID 602261, 2012 | recombinant FAS-TE, OMFH fluorogenic substrate, fluorescence endpoint | 360,000 compounds, 0.67% hits;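 active = compounds whose normalised, plate-corrected inhibition of enzyme fluorescence in the single-dose primary screen is 50% or more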;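 note: 0% = DMSO with enzyme and 100% = substrate without enzyme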
NadD block: inhibitors of S. aureus NadD, primary screen, biochemical, colorimetric, uHTS; Nicotinate-nucleotide adenylyltransferase NadD (Staphylococcus aureus N315); purified NadD enzyme, colorimetric absorbance read-out; 360,000 compounds, 0.78% hits; AID 602399, 2012; inhibition, % at 20 µM; in the data active = inhibition above about 26%
rCAG RNA binder: binders of r(CAG) RNA repeats, primary screen, biochemical, fluorescence; r(CAG) RNA repeat, TO-PRO-1 dye displacement fluorescence; inhibition, % at 3 µM; 370,000 compounds, 1.3% hits; AID 651821, 2012;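 active = inhibition above the plate cutoff, the mean of all test compounds on that plate plus 3 SD, cut at about 35% in these data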;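 note: 0% = DMSO alone and 100% = 100 µM mitoxantrone as full dye displacement; higher means more dye released from RNA so lower well fluorescence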
* = called active by the depositor; . = not tested or not shown; ! = a repeat was not active. Shown are actives, neighbours in structure and some others; about 4.3% of the full set was active somewhere.

SMILES	NR3A LBD binder	FAS-TE inh	NadD block	rCAG RNA binder
COc1ccc(CNC(=O)[C@@H](Cc2ccccc2)NC(=O)[C@H]2O[C@@H](n3cnc4c(=O)[nH]c(N)nc43)[C@H](O)[C@@H]2O)cc1	.	.	.	7
CCOC1=C2CN(S(=O)(=O)c3ccc(C)cc3)[C@H](c3ccccc3)C[C@@H]2N(S(=O)(=O)c2ccccc2)[C@H](c2ccccc2)C1	.	29	2	2
O=C(/C=C/c1ccc(N2CCCCC2)c([N+](=O)[O-])c1)c1ccc(O)cc1	11*	7	6	20
COc1cccc(NC(=O)CSc2nnc(NC(=O)C3CCC3)s2)c1	12*	-1	-5	3
COc1cc(NC(=O)CCNS(=O)(=O)c2cc(Br)cnc2N)cc(OC)c1	-6	-2	2	2
CCN(C(=O)[C@@H](C)[C@@H](O)c1ccc2ccccc2c1)c1ccccc1	.	.	.	0
O=C(CSc1ccc(-c2nc3ccccc3[nH]2)cn1)Nc1ccc(S(=O)(=O)N2CCCC2)cc1	29*	22	29	16
Cc1ccccc1NC(=O)COC(=O)c1ccc(CSc2ccc(Cl)cc2)cc1	12*	-9	15	-1
CC(=O)O[C@@H]1CCC[C@@]2(C(=O)N(Cc3ccccc3)c3ccc(-c4c(C)noc4C)cc32)[C@H]1NC(=O)CCc1ccccc1	.	.	.	9
CCOc1ccc(CNC(=S)N/N=C\c2ccc([N+](=O)[O-])cc2)cc1	24*	20	-2	2
C=C(C)COc1ccc(-c2n[nH]c(C)c2-c2ccc(Br)cc2)c(O)c1	32*	18	-2	13
CCOC(=O)[C@@]12CCCC3=C1N(CCC3)C(=O)[C@H]2CC(=O)NCCCN1CCCC1=O	.	.	.	0
CCCOc1ccc(NC(=O)Cc2ccc(S(=O)(=O)N3CCOCC3)s2)cc1OCCC	0	18	-6	8
Oc1ccccc1C=NN=CC=Cc1ccccc1	1	0	7	1
Cn1cccc1C=NNC(=O)c1cc(-c2ccc(Cl)cc2)n[nH]1	.	.	.	10
C=CCOC(=O)N[C@H](c1ccccc1)[C@H](C)/C=C/CC(=O)OC	.	.	.	1
CC(=O)OCCCN1C(=O)CCC12CCC(C)CC2 (stereo unspecified)	.	.	.	0
N=C1/C(=C\c2ccc(-c3ccc(C(=O)O)cc3)o2)C(=O)N=C2SC=C(c3ccccc3)N12	-7	28	67*	18
Cc1nc2ccccn2c1C(=O)/C=C/c1ccc(F)cc1	13*	-3	-3	0
Clc1ccc(Nc2nc(-c3cccnc3)cs2)cc1	13*	7	-4	6
O=C(Nc1ccncc1)Nc1cccc(F)c1	14*	-5	0	2
Cc1ccc(SCc2c(C(=O)N/N=C/c3ccc4c(c3)OCO4)nnn2-c2nonc2N)cc1	31*	-6	16	2
O=C(NN1CCOCC1)c1cc(-c2cccs2)nc2ccccc12	0	-8	-2	10
CC(NC(=O)c1ccc(Cl)c(Cl)c1)c1ccc(-c2ccccc2)cc1 (stereo unspecified)	16*	27	-12	2
COc1cc(OC)cc(C(=O)NCCN2C(=O)S/C(=C\c3cccs3)C2=O)c1	-11	13	-16	-1
SMILES	NR3A LBD binder	FAS-TE inh	NadD block	rCAG RNA binder
Cc1ccc2nc(CN(C)C(=O)[C@H](CCc3ccccc3)NC(=O)[C@H]3O[C@@H](n4cnc5c(N)ncnc54)[C@H](O)[C@@H]3O)[nH]c2c1	.	.	.	2
O=[N+]([O-])c1ccc(Cl)c2cccnc12	12*	-4	3	-3
C=C1[C@@H](CCO)N(S(=O)C(C)(C)C)C[C@@H]1C (stereo partly specified)	.	.	.	0
CC(=O)c1ccc([C@H](O)[C@H](C)C(=O)N(C)c2ccccc2)cc1	.	.	.	0
O=C(NN1C(=O)/C(=C/c2ccc(O)cc2)SC1=S)c1cccc(O)c1	10	-16	-5	-28
COc1ccc(Cl)cc1NC(=S)NCCSc1ccc(C)cc1	25*	19	1	3
Cc1csc(NC(=O)c2cc3c(s2)-c2ccccc2OC3)n1	10*	-5	2	12
CC(=O)c1ccc(NC(=O)C(C)OC(=O)C(C)Oc2cccc(C)c2)cc1 (stereo unspecified)	10*	-6	-4	-2
Cc1ccc2oc(=O)cc(/C=C/c3ccccc3)c2c1	18*	35	-6	10
COc1cccc(-c2noc(C(C)n3nc(C)c([N+](=O)[O-])c3C)n2)c1 (stereo unspecified)	14*	10	-2	0
CC(=O)Nc1ccc(N2C(=O)c3ccc(C(=O)Nc4nnc(SCc5ccc(F)cc5)s4)cc3C2=O)cc1	10*	7	31*	5
CC(=O)Nc1ccc(Nc2cc(C(C)C)nc3c(-c4ccccc4)c(C)nn23)cc1	17*	37	-12	4
CCNC1=C(Cl)C(=O)c2ccccc2C1=O	-1	-2	-2	1
S=c1[nH]c2cc3ccccc3cc2[nH]1	26*	-1	7	1
CC[C@@]1(c2ccc(C)cc2)C(=O)N(C(=O)OC)N1C(=O)OC	.	.	.	1
Cc1ccc(S(=O)(=O)NC2=C(N3CCN(Cc4ccccc4)CC3)C(=O)c3ccccc3C2=O)cc1	-8	20	8	2
O=C(Nc1ccccc1)Nc1nc2ncccn2c1-c1ccc(F)c(F)c1	.	.	.	3
N#CCC[C@@H]1CC[C@]2(CCCN(C(=O)c3ccc4ccccc4n3)C2)O1	.	.	.	0
CCOC(=O)c1c(C)n(C)c2cc(Br)c(OC)cc12	11*	7	-9	-2
C/C(=N\Nc1ccc([N+](=O)[O-])cc1)c1ccc(C#N)cc1	9	-2	4	4
Cc1ccc(S(=O)(=O)NC2=C(N3CCN(c4ccccc4F)CC3)C(=O)c3ccccc3C2=O)cc1	-22	24	34*!	12
C[C@@H]1COc2cccc(NCCCN3CCOCC3)c2S(=O)(=O)N1	.	.	.	1

Source: PubChem (several laboratories)
